PABP FP inh = PABP-poly(A) binding inhibition | P11940 | PABP-poly(A) RNA binding, fluorescence polarization | inhibition, % at 35 µM | 290,000 compounds, 1% hits | AID 2014;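 also: calls also rest on retests at 20 µM and on dose response follow-up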
NRP1-CendR mod = alters CendR peptide binding to human NRP-1 | FAM-RPARPAR peptide binding to NRP-1, fluorescence polarization | inhibition, % at 25 µM | 360,000 compounds, 0.85% hits | AID 602438;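 active = inhibition or corrected inhibition above about 18%, plus a signal ratio from 0.5 to 1.5, limit read from the data, passing the limit was not always enough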
Target sequence (O14786 whole entry, looked up): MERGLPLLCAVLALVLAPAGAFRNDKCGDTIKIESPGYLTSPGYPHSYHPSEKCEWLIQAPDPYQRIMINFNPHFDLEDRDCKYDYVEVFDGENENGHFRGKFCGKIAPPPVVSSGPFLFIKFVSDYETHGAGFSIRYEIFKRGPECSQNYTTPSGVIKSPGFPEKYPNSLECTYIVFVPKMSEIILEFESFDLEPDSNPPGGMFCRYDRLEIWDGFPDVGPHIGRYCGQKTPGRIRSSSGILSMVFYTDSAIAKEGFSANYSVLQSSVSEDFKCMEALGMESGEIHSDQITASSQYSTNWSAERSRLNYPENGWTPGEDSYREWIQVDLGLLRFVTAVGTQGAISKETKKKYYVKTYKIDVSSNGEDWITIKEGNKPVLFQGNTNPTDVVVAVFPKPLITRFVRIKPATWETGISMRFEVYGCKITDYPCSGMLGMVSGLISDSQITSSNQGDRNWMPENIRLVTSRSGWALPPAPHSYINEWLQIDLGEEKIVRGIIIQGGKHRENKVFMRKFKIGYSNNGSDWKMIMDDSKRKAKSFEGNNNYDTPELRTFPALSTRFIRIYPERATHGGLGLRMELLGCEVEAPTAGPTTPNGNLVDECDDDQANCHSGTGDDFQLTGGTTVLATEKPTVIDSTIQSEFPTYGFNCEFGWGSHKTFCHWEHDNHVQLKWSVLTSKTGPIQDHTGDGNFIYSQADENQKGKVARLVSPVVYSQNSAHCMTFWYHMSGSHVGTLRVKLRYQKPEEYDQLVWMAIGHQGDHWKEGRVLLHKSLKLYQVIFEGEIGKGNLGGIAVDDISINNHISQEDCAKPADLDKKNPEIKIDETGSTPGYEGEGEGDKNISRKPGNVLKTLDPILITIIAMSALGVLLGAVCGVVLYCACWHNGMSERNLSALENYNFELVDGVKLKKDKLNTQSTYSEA
eIF4H inh = inhibitors of RNA binding by human eIF4H; Q15056; eIF4H fluorescence polarization binding assay; inhibition, % at 35 µM; 290,000 compounds, 0.94% hits; AID 2012;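 also: calls also rest on retests at 20 µM and on dose response follow-up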
PABP1 MLLE inh = inhibitors of microRNA-mediated deadenylation, human PABP1 MLLE binding. GST-MLLE / FITC-PAM2 fluorescence polarization. 360,000 compounds, 0.36% hits. inhibition, % at 20 µM. AID 588489; in the data active = inhibition above about 35%, passing the limit was not always enough
Hits are given with their value; n = inactive; u = inconclusive; x = not tested or not shown; + = active, no number. Sampled rows, rich in hits. Any-hit rate of the full collection: about 2.1%. Unless noted, no rule for the calls is given here.

SMILES | PABP FP inh | NRP1-CendR mod | eIF4H inh | PABP1 MLLE inh
Cc1ccc(S(=O)(=O)c2cc3c(=O)n4ccccc4nc3n(Cc3ccco3)c2=N)cc1C | 60.1 | x | 67.4 | x
CCCn1nc2cc(C(=O)NCCc3ccc(C)cc3)ccc2c1OCC | n | 25.5 | n | n
COc1cccc(NC(=O)CN2C(=O)NC3(CCc4ccccc43)C2=O)c1 (stereo unspecified) | x | n | x | n
O=C(C1CCN(S(=O)(=O)c2ccc(Br)s2)CC1)N1CCc2ccccc21 | n | 43.3 | n | n
NS(=O)(=O)c1cc(C(=O)NNC(=O)c2ccc3c(c2)OCO3)ccc1Cl | x | 28.1 | x | n
CCCNC(=O)C1(C)CCCN(Cc2ccccc2F)C1 (stereo unspecified) | x | n | x | n
COc1ccccc1N1C(=O)c2cccnc2C1=O | n | n | n | n
O=C(COc1ccccc1C(=O)N/N=C\c1ccc(O)c(O)c1)N/N=C/c1ccc(O)c(O)c1 | 42 | n | 74 | n
Nc1c(S(=O)(=O)c2ccccc2)c2nc3ccccc3nc2n1/N=C/c1ccco1 | 32 | n | n | n
Cc1cc(C(=O)N/N=C/c2cc(Br)cc(Br)c2OC(=O)c2cccc(F)c2)n[nH]1 | n | 20 | n | n
CCN(CC)C(=O)c1ccc(Cc2cn(C)c3ccccc23)nc1 | x | n | x | n
COc1ccc(OC)c(N2C(=O)[C@@H]3C(c4ccccc4Cl)=NO[C@@H]3C2=O)c1 | 61.0 | n | 81.1 | n
CCOc1ccc(/C=C/C(=O)Nc2ccccc2C(F)(F)F)cc1 | 94.2 | n | + | n
Cc1cnc(NC(=O)c2c(Cl)cnn2C)s1 | n | n | n | n
N#CC1=C(N)SC(N)=C(C#N)C1c1cccc(O)c1 | 73 | n | 74 | n
O=[N+]([O-])c1ccc(-n2nnnc2CN2CCCCC2)cc1 | n | 24 | n | n
CCCCn1nc2cc(C(=O)NCCc3cccs3)ccc2c1OCC | n | n | n | n
CC1CN(C(=O)c2ccc(CNS(=O)(=O)c3cccc(Cl)c3)cc2)CC(C)O1 (stereo unspecified) | n | 28 | n | n
O=[S@]1Oc2ccccc2-c2ccccc21 | x | n | x | n
CCCCN(C)S(=O)(=O)c1ccc(C(=O)Nc2nnc(C3=COCCO3)o2)cc1 | n | 30 | n | n
NC(=O)NOCc1c(Cl)cccc1Cl | n | n | n | n
CCCN(CC(=O)Nc1ccccc1OC)C(=O)Cc1ccc2c(c1)CCC2 | x | n | x | n
O=C(NCC1CC1)c1cc2c(c(-c3cccc(-c4ccccc4F)c3)n1)[C@@H](CCO)N(C(=O)CC1CC1)C2 | x | n | x | x
CCOc1ncccc1C(=O)Nc1cc2c(cc1Br)OCCO2 | x | n | x | n
O=C(CC1S/C(=N/N=C/c2cccs2)NC1=O)Nc1ccc(Cl)cc1 (stereo unspecified) | n | n | n | n
SMILES | PABP FP inh | NRP1-CendR mod | eIF4H inh | PABP1 MLLE inh
C#CCOCCOCCOCCNc1nc(N2CCN(C(=O)CCCCCCCCCCNC(=O)Cn3cc(CCCCCN)nn3)CC2)nc(N2CCN(C(=O)CCCCCCCCCCNC(=O)Cn3cc(CCCCCN)nn3)CC2)n1 | x | 18 | x | n
Cc1ccc(CN2C(=O)c3ccccc3C2C(=O)NCC2CCCO2)cc1 (stereo unspecified) | n | n | n | n
COc1ccc(CCNC(=O)C(=O)c2cn(CC(=O)N3CCCC3)c3ccccc23)cc1 | x | n | x | n
O=C(O)CCn1c(SCc2ccccc2)nc2ccccc21 | n | n | n | n
CCOc1c2ccc(C(=O)NCCc3cccs3)cc2nn1CC | n | 24.8 | n | n
N#Cc1nc(-c2ccco2)oc1NCc1cccnc1 | n | n | n | n
COc1ccc2nc3n(c(=O)c2c1)-c1ncccc1C(=O)NC3Cc1ccccc1 (stereo unspecified) | x | n | x | n
Cc1cn([C@H]2C[C@H](O)[C@@H](CCC(=O)NCc3cccc4ccccc34)O2)c(=O)[nH]c1=O | x | n | x | n
NC(=O)NOCc1c(F)cccc1Cl | 53.6 | n | n | n
CCOC(=O)c1cc2c(=O)n3ccccc3nc2n(Cc2ccco2)c1=NC(=O)c1ccccc1OC | n | n | 51.3 | n
O=C1CCCC(O)=C1N=Nc1ccc2c(c1)OCO2 | n | n | n | n
COC(=O)c1cc([N+](=O)[O-])c(-n2cncn2)c([N+](=O)[O-])c1 | 61.9 | n | n | n
CN1CCc2nc(NC(=O)c3cccc(OC(F)F)c3)sc2C1 | 83 | n | 74 | n
Cc1cc(C(=O)CSc2nnc(-c3ccccc3)n2C)c(C)n1C | n | n | n | n
Cc1oc2c(C)c(O)ccc2c(=O)c1-c1nncn1-c1ccccc1 | 21.8 | n | u | n
COc1cc(C(=S)N2CCC(C(N)=O)CC2)ccc1O | n | n | n | n
COCCCN(Cc1ccco1)C(=O)c1cc2c(s1)-c1ccc(Cl)cc1S(=O)(=O)C2 | n | n | n | n
O=C(NCc1ccccc1)c1cnc(Cc2c[nH]c3ccccc23)c(I)c1 | x | n | x | n
O=C(Nc1ccc(N2CCOCC2)cc1)C1CC(=O)N(c2ccc(Cl)cc2)C1 (stereo unspecified) | n | n | n | n
S=C(NNc1cccc(Cl)c1)NC1CCCCC1 | 69 | n | n | n
COc1ccccc1/C=C/C=N/n1c(-c2n[nH]c3c2CCC3)n[nH]c1=S | n | n | n | n
COc1ccc(N2CCN(C(=O)CCC(=O)N3CC(C)Oc4ccc(C)cc43)CC2)cc1 (stereo unspecified) | n | n | n | n
CN(C)c1ccc(-c2n[nH]c(=S)n2-c2ccccc2)cc1 | n | n | n | n
O=C(O)CN1C(=O)C2C3CC(C2C1=O)C1C(c2ccc(F)cc2)c2sc(=O)[nH]c2SC31 (stereo unspecified) | n | n | n | 39
COCCCNC(=O)CNC(=O)c1nn(-c2ccc(OC)cc2OC)c(=O)c2ccccc12 | n | n | n | n
SMILES | PABP FP inh | NRP1-CendR mod | eIF4H inh | PABP1 MLLE inh
c1ccc2c(c1)OCC(c1nnc3n1-c1ccccc1SC3)O2 (stereo unspecified) | n | 45.0 | n | n
COc1cc(OC)nc(Nc2nc(C(N)Cc3ccc(F)cc3)cs2)n1 (stereo unspecified) | x | n | x | n
COc1ccc(C2C3(C#N)C(N)=NC(OC)(OC)C23C#N)cc1 (stereo unspecified) | n | n | n | n
O=C(Cc1csc(NC(=O)Nc2ccc(Cl)cc2)n1)NCc1cccnc1 | x | 34.3 | x | n
O=C(N/N=C/C=C/c1ccco1)c1cccnc1 | 56 | n | 64 | n
Cc1cc(C)n2c(SC/C(O)=C(\C#N)c3nc4ccccc4[nH]3)nnc2n1 | 51 | n | 80 | n
Cc1nc2c([nH]1)C1(CCN(Cc3ccccc3)CC1)C(C#N)=C(N)O2 | 66 | n | 45 | n
O=C(COc1cccnc1[N+](=O)[O-])c1ccc(Cl)s1 | n | n | n | n
O=C1C(=O)c2cccnc2-c2ncccc21 | x | 26.6 | x | n
Cc1cccc(C(=O)NCCc2nnc(SCC(=O)Nc3cccc(C(=O)O)c3)n2C)c1 | n | n | n | n
Oc1cccc(C=NCc2ccccc2)c1O | 46.1 | n | 90.3 | n
Cc1cccc(C(=O)NC(=S)Nc2ccc3[nH]c(=O)[nH]c3c2)c1 | n | n | n | n
O=C(CS(=O)(=O)c1ccccc1)NCc1ccccc1 | n | n | n | n
